Data from PubChem BioAssay (NCATS).
Inconclusive results are not listed. A call without a number means that no potency is given here. Calls of active or inactive are those of the source. Calls follow the shape of the dose curve; as a rule, active = well fitted cell-killing curve with a large enough effect; inconclusive = small, poorly fitted or top-dose-only effect, or effect the other way; inactive = flat fitted curve, though single readings scatter.

Each compound was assayed on Es-2 (assay: Primary qHTS to identify gynecologic anti-cancer compounds using libraries of approved drugs and bioactive compounds (AID 1345084; also: nearly all actives have a fitted effect of over 55% in size)). Settings: Gynecologic cancer cell panel viability, ATPlite luminescence, 48 h; series mostly up to 57.5 µM.
Summary of the method: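 Luminescence from the ATPlite ATP-monitoring reagent indicates viable cell number; lower signal means cytotoxicity. Cells received compound 16 h after seeding and were exposed for 48 h across five concentrations.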

Structure (SMILES)	Potency
COc1c(OC2OC(CO)C(O)C(O)C2O)ccc(O)c1C(=O)OCc1ccccc1O[C@@H]1O[C@H](CO)[C@@H](O)[C@H](O)[C@H]1O (stereo partly specified)	inactive
CC1CCC2(C(=O)OC3OC(CO)C(O)C(O)C3O)CCC3(C)C(=CCC4C5(C)CC(O)C(O)C(C)(C(=O)O)C5CCC43C)C2C1(C)O (stereo unspecified)	inactive
CC(=O)O[C@@H]1[C@H]2[C@@H](OC(=O)c3ccccc3)[C@@H](C)C[C@]2(O)[C@H](OC(C)=O)[C@@]2(C)[C@@H]3CC(C)(C)C(=O)[C@]3(OC(C)=O)C[C@@]12C	inactive
Cc1[nH]cnc1C1CCN(c2nc3cccc4c3n2CCC4=O)CC1	inactive
CN1CC[C@@H](NC(=O)Nc2ccc(C#N)cc2)C[C@@H]1c1nc2ccccc2[nH]1	inactive
CC1=C2C(=O)O[C@@H](c3ccoc3)[C@]2(C)CCC1	inactive
COc1ncc(-c2ccc3c(Nc4cc(Oc5cc(F)cc(F)c5)cc(C(=O)O)c4)c(S(=O)(=O)NC4CC4)cnc3c2)c(OC)n1	inactive
C=C1CCC(OC(C)=O)C2(C)CC3(O)OC(=O)C(C)=C3CC12 (stereo unspecified)	inactive
C=C1CC[C@H]2[C@@](C)(CCC[C@@]2(C)C(=O)O)[C@@H]1CCC(C)CCO (stereo partly specified)	inactive
CC1CCC2(C(=O)OC3OC(CO)C(O)C(O)C3O)CCC3(C(=O)O)C(=CCC4C5(C)CCC(OC6OC(C)C(O)C(O)C6O)C(C)(C)C5CCC43C)C2C1C (stereo unspecified)	inactive
CCC(C)/C=C(C)/C=C/C1=CC2=C(Cl)C(=O)C(C)(OC(C)=O)C(=O)C2=CN1C1CCCCN(C(CCC(N)=O)C(=O)O)C1=O (stereo unspecified)	inactive
